Hit rate of the full screen: of about 320,000 compounds, about 2,100 (0.66%) were called active. About 53% were inconclusive and are not listed. Calls come from the whole dose curve; as a rule, active = well fitted inhibition curve with a large enough effect in the signal ratio, with a control signal flat (not every such curve was filed as active); inconclusive = small, poorly fitted or top-dose-only effect, or effect the other way, or a change in a side signal; inactive = flat fitted curve, though single readings scatter; the % refers to the signal ratio. For the sample, actives were picked, then their nearest neighbours and some compounds at random.
Test: qHTS Assay for Lipid Storage Modulators in Drosophila S3 Cells;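 for cell number change: cells counted by Cell Tracker Red CMTPX staining in the red channel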
Conditions: BODIPY lipid droplet fluorescence, 18-24 h, cells fed with added oleic acid; cell number change: measured here: cell count max response; series mostly up to 46.1 µM
Outline: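 Drosophila S3 cells got compounds at several concentrations plus oleic acid (400 uM solution). Laser-scanning cytometry with 488 nm excitation read lipid droplets at 500-530 nm and cells at 575-640 nm. Percent activity was relative to 20 uM Triacsin C.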
Potency is the fitted concentration of half-maximal effect.

| SMILES | Potency | cell number change [%] |
| --- | --- | --- |
| O=c1[nH]c(=O)n(CCC2=CCCCC2)c(O)c1/C=N/N1CCOCC1 | inactive | 8.55 |
| NC(=O)CSc1nnc([C@@H](N)Cc2c[nH]c3ccccc23)o1 | inactive | – |
| Cc1ccc2[nH]c3c(c2c1)CN(C(=O)CN1C[C@H]2C[C@@H](C1)c1cccc(=O)n1C2)CC3 | inactive | 14.9 |
| CCN(CC)CCN=Cc1c(O)n(CCc2ccccc2)c(=O)[nH]c1=O | inactive | 12.9 |
| FC(F)(F)c1ccc(CNCCc2ccc3c(c2)OCO3)cc1 | inactive | 20.8 |
| Cc1ccc(-c2cc(-c3ccc(C)cc3)[n+](-c3ccc(C(=O)O)cc3)c(-c3ccc(C)cc3)c2)cc1 | inactive | 12.1 |
| CCOC(=O)c1cccc(-[n+]2c(-c3ccccc3)cc(-c3ccccc3)cc2-c2ccccc2)c1 | 13 µM (active) | -29.7 |
| CSc1ccccc1C(=O)C1CCCN(Cc2cccc(C)n2)C1 (configuration not stated) | inactive | 5.61 |
| CC1(C)CC(n2[nH]c(=O)c3c2NC(=O)CSC3c2ccc(F)cc2)CCO1 (configuration not stated) | inactive | 1.16 |
| CCC1CCCCN1CC(=O)c1ccc(OC(F)F)cc1 (configuration not stated) | inactive | 2.66 |
| O=c1[nH]c(=O)n(C2CCCCC2)c(O)c1C=NCCCn1ccnc1 | inactive | 17.5 |
| C(CCc1nn[nH]n1)CCc1nn[nH]n1 | inactive | 0.918 |
| CCN(CC)CCN=Cc1c(O)n(CCC2=CCCCC2)c(=O)[nH]c1=O | 23.1 µM (active) | 11.2 |
| CCOC(=O)c1cccc([P+](=O)O)c1 | inactive | 4.86 |
| O=C(c1cccc2ccccc12)C1CCCN(Cc2ccon2)C1 (configuration not stated) | inactive | 0.85 |
| Cc1ccc(-n2c(O)c(/C=N/NC(=O)c3ccncc3)c(=O)[nH]c2=O)cc1 | inactive | -2.6 |
| O=C(Cn1c(=O)n(CC2CS2)c2ccccc21)N1CCCCCC1 (configuration not stated) | inactive | 9.44 |
| Cc1ccccc1-n1c(O)c(C(c2ccncc2)c2c(O)n(-c3ccccc3C)c(=O)[nH]c2=O)c(=O)[nH]c1=O | inactive | 5.35 |
| CCC1CCCCN1C(=O)Cn1c(=O)oc2ccccc21 (configuration not stated) | 1.46 µM (active) | – |
| O=C(c1ccc(Br)cc1)C12CN3CN(CN(C3)C1)C2 | inactive | 8.31 |
| COc1ccc(CC(C)NC2CCCCCC2)cc1 (configuration not stated) | inactive | -21 |
| COC(=O)C1=CO[C@@H](C)[C@@H]2CN3CC[C@]4(C(=O)Nc5ccccc54)[C@@H]3C[C@H]12 | inactive | -15.3 |
| CCN(CC)CCN=Cc1c(O)n(C2CCCCCC2)c(=O)[nH]c1=O | 18.4 µM (active) | -10.3 |
| O=P(O)(O)Cc1ccccc1OP(=O)(c1ccccc1)c1ccccc1 | inactive | -17.7 |
| COc1ccc(OC)c(NP(=O)(Oc2ccc(Cl)cc2)Oc2ccc(Cl)cc2)c1 | inactive | 16.2 |
| CN(C)CCN=Cc1c(O)n(C2CCCCCC2)c(=O)[nH]c1=O | inactive | 6.67 |
| N#Cc1c(N2CCNCC2)nc(-c2ccco2)c2c1CCCC2 | inactive | 11.9 |
| O=P(O)(O)Oc1ccccc1P(=O)(c1ccccc1)c1ccccc1 | inactive | 13.5 |
| O=C1NC(=O)C(CCc2ccncc2)(Cc2ccc(OCc3ccccc3)cc2)C(=O)N1 | inactive | 9.1 |
| O=P(O)(O)COc1ccccc1P(=O)(c1ccccc1)c1ccccc1 | 16.4 µM (active) | – |

From PubChem BioAssay AID2685 (National Center for Advancing Translational Sciences (NCATS), 2010)
